This is an account of results in PubChem BioAssay (EPA / NIEHS).

The structures appear in SMILES notation. Results filed as inconclusive are left out. The source made the active and inactive calls. How the source made its calls: active means hit-call score of the fitted dose curve at least 0.9, where 1 is the maximum; inconclusive means response in the unintended direction; inactive means score below 0.9.

human RAR-related Orphan Receptor beta (RORb), RORB (gene 6096), sequence (Q92753 whole entry, looked up): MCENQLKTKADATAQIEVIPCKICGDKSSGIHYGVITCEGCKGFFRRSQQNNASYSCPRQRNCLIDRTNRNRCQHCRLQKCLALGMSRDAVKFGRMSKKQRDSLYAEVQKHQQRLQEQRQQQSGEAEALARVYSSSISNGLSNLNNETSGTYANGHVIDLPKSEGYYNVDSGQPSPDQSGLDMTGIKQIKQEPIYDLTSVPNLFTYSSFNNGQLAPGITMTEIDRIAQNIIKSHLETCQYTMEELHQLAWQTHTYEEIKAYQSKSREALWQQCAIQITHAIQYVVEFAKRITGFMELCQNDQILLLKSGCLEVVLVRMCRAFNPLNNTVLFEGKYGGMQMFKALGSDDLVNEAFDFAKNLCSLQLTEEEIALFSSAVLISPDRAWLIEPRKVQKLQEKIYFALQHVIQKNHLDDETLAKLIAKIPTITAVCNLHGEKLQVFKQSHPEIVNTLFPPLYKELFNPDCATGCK

This test deals with human RAR-related Orphan Receptor beta (RORb), RORB (gene 6096) (UniProt Q92753). Briefly: ATG_RORb_TRANS: Attagene TRANS-FACTORIAL HepG2 Assay for human RAR-related Orphan Receptor beta (RORb) (AID 2283010). The procedure:
ATG_TRANS is a cell-based, multiplexed-readout assay that uses HepG2, a human liver cell line, with measurements taken at 24 hours after chemical dosing in a 24-well plate.ATG_RORb_TRANS is one of 30 assay component(s) measured or calculated from the ATG_TRANS assay. It is designed to make measurements of mRNA induction, a form of inducible reporter, as detected with fluorescence intensity signals by Reverse transcription polymerase chain reaction (RT-PCR) and Capillary electrophoresis technology.Data from the assay component ATG_RORb_TRANS was analyzed into 1 assay endpoint. This assay endpoint, ATG_RORb_TRANS, was analyzed in the positive analysis fitting direction relative to DMSO as the negative control and baseline of activity. Using a type of inducible reporter, measures of mRNA for gain-of-signal activity can be used to understand the reporter gene at the transcription factor-level as they relate to the gene RORB. Furthermore, this assay endpoint can be referred to as a primary readout, because this assay has produced multiple assay endpoints where this one serves a reporter gene function. To generalize the intended target to other relatable targets, this assay endpoint is annotated to the nuclear receptor intended target family, where the subfamily is orphan.
Human liver HepG2 cells are transiently transfected with multiple reporter transcription units (MRTUs) in 6-well plates using FuGene 6 reagent (Roche; 3 ml FuGene/1 mg DNA). The MRTU constructs are regulated by a cis-regulating element (promoter). […] A major difference between the CIS and TRANS system is that in CIS activities of endogenous TFs are measured, whereas the TRANS assay evaluates changes in activities of exogenous, chimeric NR-Gal4 proteins. […] At the end of 24 hour incubation, total RNA was isolated using TriZol reagent (Invitrogen). The isolated RNA is then reverse-transcribed using oligo(dT) primer and Mo-MLV reverse transcriptase (Invitrogen) with DNAse I (Ambion) treatment for 30 min. The one-tenth of the produced cDNA was amplified by PCR using Taq DNA polymerase (Invitrogen) and two reporter sequence-specific primers. The PCR products were fluorescently labeled by primer extension with 6-arboxyfluorescein (6-FAM) 5'-labeled reporter sequence-specific primer (2 min at 95 C, 20 s at 68 C and 10 min at 72 C) and these products were digested with 5U of HpaI (New England Biolabs) for 2h at 37 C. The fragments were purified using Qiaquick PCR columns (Qiagen), analyzed on an ABI 3130xL genetic analyzer (Applied Biosystems) with peak positions identified by using a set of X-rhodamine (ROX)-labeled MapMarker1000 molecular weight standards (BioVentures). The raw capillary electrophoresis data was processed using Attagraph software (Attagene).
For the compound `CC1=C(O)C(=O)C(C)O1` (stereo not given), the call was inactive.
With `CCCCC(CC)COC(=O)/C=C/c1ccc(OC)cc1` (stereo not given), the call was inactive.
In the case of `O=C(Cl)c1ccc(C(=O)Cl)cc1`, the compound was called inactive.
On to `O=C(O)CCC(=O)O`, for which the outcome was inactive.
The value for `CCCCCCCCC(CO)CCCCCC` (stereo not given) was “inactive”; that for `O=C1CCCCCCCCCCC1` was “inactive”; that for `Cc1c(C(=O)c2c[nH]n(C)c2=O)ccc(S(C)(=O)=O)c1C1=NOCC1` was “inactive”.
With `CC=C(C)C(C)=O`, the outcome was inactive.
In the case of `Cc1c(Cl)cccc1Cl`, the compound was classed as inactive.
With `CCOC(=O)C1=NOC(c2ccccc2)(c2ccccc2)C1`, the compound was classed as inactive.
`CC1(C)C(=O)N(CO)C(=O)N1CO`: the call was inactive.
The value for `O=C(C=Cc1ccccc1)OCCc1ccccc1` was “inactive”; that for `CN(C)c1ccc2nc3ccc(=[N+](C)C)cc-3sc2c1` was “inactive”; that for `Cn1cccc1` was “inactive”.
For `CC(=O)OC1CCCCC1C(C)(C)C` (stereo not given), the result was inactive.
On to `N=C1C=CC(=C(c2ccc(N)cc2)c2ccc(N)cc2)C=C1`, for which the compound was classed as inactive.
As to `Nc1ccnc(=O)[nH]1`, the outcome was inactive.
For the compound `CCOC(=O)/C=C\C(=O)OCC`, the compound was called inactive.
Regarding `CCC1(C)C(=O)N(Cl)C(=O)N1Cl` (stereo not given), the result was inactive.
As to `CCC(=O)C1CC(C(C)C)CC=C1C` (stereo not given), the compound was called inactive.
As for `Cc1ccc(C)c(OCCCC(C)(C)C(=O)O)c1`, the call was inactive.
Take `OCCCc1ccccc1`: the outcome was inactive.
The value for `CCCCCC(=O)OCC` was “inactive”; that for `C=C(C)C(=O)OCC(O)COc1ccc(C(C)(C)c2ccc(OCC(O)COC(=O)C(=C)C)cc2)cc1` (stereo not given) was “inactive”; that for `CC/C=C\CCOC(=O)c1ccccc1O` was “inactive”.
In the case of `COc1cc(C)ccc1O`, the outcome was inactive.
As to `CC(C)C(=O)OCCOc1ccccc1`, the compound was called inactive.
Take `CC12CCC(CC1)C(C)(C)O2`: the compound was classed as inactive.
As to `CO[Si](CCCS)(OC)OC`, the compound was called inactive.
In the case of `CC(=O)c1ccccc1O`, the result was inactive.
As for `CC1C(C)(C)C2=C(C(=O)CCC2)C1(C)C` (stereo not given), the compound was classed as inactive.
As to `C=CC(=O)O[C@H]1C[C@@H]2CC[C@@]1(C)C2(C)C`, the outcome was inactive.
As for `C=CCCCCCCCCC=O`, the outcome was inactive.
Turning to `O=C(O)C(F)(F)C(F)(F)C(F)(F)C(F)(F)C(=O)O`, the compound was classed as inactive.
For `CCCSSCCC`, the compound was classed as inactive.
The value for `Cc1c(O)cccc1O` was “inactive”; that for `CC1=CC(C)C(C=O)CC1` (stereo not given) was “inactive”.
Regarding `CC(C)c1cccc(C(C)C)c1N`, the call was inactive.
On to `CC1OC(=O)C(C)OC1=O` (stereo not given), for which the compound was classed as inactive.
Consider `CCCCCCOC(=O)CCCCC(=O)OCCCCCC`, for which the outcome was inactive.
